# Test system: HeLa
# Test: percent cells in G1 phase; higher = more G1 arrest
# Details: 10 µM; 20 h; hit class: G1-phase inhibitor
# Experimental: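 HTS of 79,827 drug-like compounds at 10 uM. HeLa cells in 384-well plates were treated for 20 h, fixed, stained with Vybrant DyeCycle Green and scanned on an Acumen eX3 cytometer to give per-well cell cycle profiles (% cells in each phase). The plate Z' was 0.51. Only hits are listed: G1 hits >4 SD and S hits >5 SD from the mean.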
row,SMILES,percent cells in G1 phase
1,CNc1ccc2oc(C[C@H]3O[C@@]4(CC[C@H]3C)O[C@H]([C@H](C)C(=O)c3ccc[nH]3)[C@H](C)C[C@H]4C)nc2c1C(=O)O,84.7%
2,C[C@@H]1C[C@@H]([C@H](O)CC2CC(=O)NC(=O)C2)C(=O)[C@@H](C)C1 [Cycloheximide],77%
3,C/C(=C\c1ccc(Cl)cc1)[N+](=O)[O-],69.2%
4,O=[N+]([O-])c1ccc(NCCO)c2ncccc12,69.5%
5,CC(C)(C)c1cc(C=C(C#N)C#N)cc(C(C)(C)C)c1O,75.1%
6,C/C=C(/C)C(=O)O[C@H]1C(C)=C2[C@H]([C@@H]1OC(=O)CCCCCCC)[C@@](C)(OC(C)=O)C[C@H](OC(=O)CCC)[C@@]1(O)[C@H]2OC(=O)[C@@]1(C)O,81.5%
7,C[C@@H]1O[C@@H](O[C@H]2C[C@@H](O)[C@]3(CO)[C@H]4[C@H](O)C[C@]5(C)[C@@H](C6=CC(=O)OC6)CC[C@]5(O)[C@@H]4CC[C@]3(O)C2)[C@H](O)[C@H](O)[C@H]1O,70.1%
8,CNC1CC2OC(C)(C1OC)n1c3ccccc3c3c4c(c5c6ccccc6n2c5c31)C(=O)NC4 (centres undefined),86.7%
9,C[C@@]12C(=O)OC(=O)[C@]1(C)[C@H]1CC[C@@H]2O1,70.6%

# — the supplement of paper PMC4237247
